Compound activity (PubChem BioAssay)
Calb FLC – C. albicans growth inhibition with fluconazole, primary screen, CaCi-2 strain, Alamar Blue fluorescence | 300,000 tested, 0.57% active | C. albicans CaCi-2 (fluconazole-resistant clinical isolate) + fluconazole, 48 h | growth inhibition, % (concentration not given with the values);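 active means growth inhibition above about 58% in most replicates, limit read from the data, passing the limit was not always enough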;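 further: all wells also contain fluconazole at 8 µg/ml as a sub-toxic cotreatment; 0% = median of DMSO wells and 100% = median of geldanamycin control wells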
697 NFkB inh – inhibitors of PMA/ionomycin-induced NF-kB reporter, 697 cells, primary screen, B-cell NF-kB inhibitor project, cell-based, luminescence, uHTS | inhibition, % at 4 µM | 697 B-cell NF-kB luciferase reporter, 16 h | 330,000 tested, 0.33% active; in the data active means inhibition above about 35%
Beta apoptosis – inhibitors of cytokine-induced beta cell apoptosis, primary screen, luminescence | INS-1E cytokine-induced death, ATP luminescence, 48 h; percent of positive-control rescue, neutral wells zero | protection from apoptosis, % (test concentration not listed) | 300,000 tested, 0.8% active;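 active means Every replicate reaches about 75%, or at least half do and their mean reaches it too, limit read from the data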;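 further: 0% = cytokine-treated negative control wells and 100% = positive control rescue; higher means more ATP so stronger rescue from cytokine killing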
Shn3 inh set2 – reduction of Shn3 3'UTR firefly luciferase signal, primary screen, Schnurri-3 inhibitor project, cell-based, Clone20 osteoblasts, set 2. 360,000 tested, 0.52% active. AID 588674, 2011. Clone20 osteoblast Shn3 3'UTR firefly luciferase, 24 h. inhibition, % at 12.5 µM;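 active means mean inhibition of at least 75% with every replicate also reaching 75%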;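 further: 0% = median of neutral control wells and 100% = pilot-screen positive control compound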
Jurkat NFkB inh – inhibitors of induced NF-kB luciferase reporter, primary screen, TCR NF-kB activation inhibitor project, cell-based, luminescence, uHTS. Jurkat, PMA/ionomycin-induced NF-kB luciferase reporter. inhibition, % at 4 µM. 330,000 tested, 0.53% active; in the data active means inhibition above about 50%
Jurkat NFkB conf – PMA/ionomycin-induced NF-kB reporter inhibitors, Jurkat retest, confirmation, T-cell NF-kB inhibitor project, cell-based, luminescence, single concentration; shares compounds with Jurkat NFkB inh; Jurkat NF-kB luciferase, 16 h; inhibition, % at 4 µM; 2,700 tested, 27% active; AID 435020, 2010;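 active means inhibition reaching about 45% at 4 µM in either replicate, limit read from the data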;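 further: plate controls were PMA/ionomycin stimulated DMSO wells for no effect and unstimulated DMSO wells for full effect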
* marks the source's active call; other numbers are inactive results; / = not tested or not shown. Most compounds without a hit are left out; they make up all but 2% or so of the library.

SMILES	Calb FLC	697 NFkB inh	Beta apoptosis	Shn3 inh set2	Jurkat NFkB inh	Jurkat NFkB conf
Cc1ccc(C)c(OCCn2cc(C(=O)O)c3ccccc32)c1	30	9	-8	-24	6	/
Cc1ccc(-c2nc3cc(N)ccc3o2)cc1Br	1	-140	1	-65	-160	-88
CCOC(=O)C1CCN(C/C=C/c2ccccc2[N+](=O)[O-])CC1	-14	1	-14	2	-13	/
O=C(N/N=C/c1cn(-c2ccccc2)nc1-c1ccccc1)c1ccco1	12	6	2	-48	-17	/
Cc1cc(C(=O)CSc2nc(N)cc(N)n2)c(C)n1C1CC1	-12	-1	0	-3	-10	/
Nc1ccc(N2CCCC2)c(S(=O)(=O)Nc2cccc(C(F)(F)F)c2)c1	/	-16	-4	34	-9	/
Oc1ccccc1-c1cc(-c2ccccc2Cl)[nH]n1	-35	-246	6	-60	-221	-106
Cc1ccc(NC(=O)/C(Cl)=C/c2ccccc2)cc1C	-8	-161	0	-37	-155	-116
Cc1c(C(=O)OCC(C)C)[nH]c2c1C(=O)CC(c1ccco1)C2 (stereo unspecified)	-1	-29	28	64	65*	6
Cc1ccc(C)c(NC(=S)Nc2cccc3cnccc23)c1	26	0	/	18	3	/
COc1ccc(-c2cc(C(=O)Nc3cc(C)ccc3O)no2)cc1	-6	-143	-3	-28	62*	-34
O=C(/C=C/Nc1cccc([N+](=O)[O-])c1)c1cccs1	18	-120	/	-102	-158	-79
Cc1cccc(C(=O)NCC(=O)OCC(=O)c2ccc(Cl)s2)c1	-7	5	-10	11	4	/
CSc1ccc(CNC(=O)C2CCC(=O)N(CCc3cccc(F)c3)C2)cc1 (stereo unspecified)	6	12	-1	-25	-8	/
COC(=O)C(CCSC)NC(=O)c1cn(-c2ccc(OC)cc2)c(=O)c2ccccc12 (stereo unspecified)	-5	-11	0	-16	4	/
Cc1ccccc1C(=O)/C(C#N)=N/Nc1c(C)n(C)n(-c2ccccc2)c1=O	-1	/	69	78	/	/
Cc1ccc(N(C)S(=O)(=O)c2ccc(-c3cc(C)no3)s2)cc1	22	-47	-2	17	51*	20
CN(Cc1ccccc1)CC(O)COc1ccc(CNCCc2cccnc2)cc1 (stereo unspecified)	-1	8	3	-16	-4	/
COc1cccc2sc(Nc3nnc(-c4ccccc4Cl)o3)nc12	0	-30	/	13	58*	45
O=[N+]([O-])c1ccc(N2CCN(Cc3ccc(Br)o3)CC2)cc1	-39	15	-4	16	52*	6
CCN(CC)C(=S)Sc1c(-c2ccccc2)c2cc(Cl)ccc2[nH]c1=O	-21	-14	6	87*	4	/
Cc1ccc(-n2nnc(-c3cccnc3Cl)n2)cc1	-8	-228	-5	-119	-173	-86
CC1CC2(CCCC2)Nc2ccc(F)cc21 (stereo unspecified)	7	26	-6	7	1	/
Cc1c(C(=O)N/N=C/c2ccc(N(C)C)cc2)[nH]c2ccc(Cl)cc12	-2	13	28	27	50*	0
COC(=O)CC1C(=O)NCCN1C(=O)c1cc(OC)c(OC)cc1OC (stereo unspecified)	-2	1	-3	0	-6	/
SMILES	Calb FLC	697 NFkB inh	Beta apoptosis	Shn3 inh set2	Jurkat NFkB inh	Jurkat NFkB conf
COc1cccc2sc(NN)nc12	-7	-7	-13	-25	-18	/
Cc1[nH]nc2nc(SCC(=O)NC3CCCCC3)n(-c3ccc(Br)cc3)c(=N)c12	4	-27	52	27	11	/
CCOc1ccccc1N1CC(C(=O)Nc2cc(S(=O)(=O)N3CCOCC3)ccc2OC(C)C)CC1=O (stereo unspecified)	/	/	/	-6	/	/
CC(=O)N1CCC(C(=O)Nc2ccc(S(=O)(=O)N3CCCCC3)cc2)CC1	4	2	-4	-22	11	/
Cc1ccc(N2CC(C(=O)Nc3cccnc3)CC2=O)cc1Cl (stereo unspecified)	-9	-10	-6	9	-16	/
Cc1c(C(=O)N(Cc2ccccc2)C2CCS(=O)(=O)C2)oc2ccccc12 (stereo unspecified)	5	8	-2	15	2	/
